From the supplement of paper PMC9801561 come the findings set out here.

The subject of assay [1] is Escherichia coli Nissle 1917. Briefly: area under OmniLog respiration curve over 48 h (OmniLog units x h); higher = more growth / nutrient utilisation; extreme values may be limits of the assay. The following applies: incubation: 48 h, 37 °C.
Assay [2] concerns Escherichia coli Nissle 1917. Description: DuctApe activity index of respiration/growth curve (0 no growth to 9 maximum) (index 0-9); higher = more growth / nutrient utilisation, active = 3 or more; extreme values may be limits of the assay. The settings on record: incubation: 48 h, 37 °C.
The mark [3] stands for this setting: nutrient role: sole nitrogen source (pyruvate carbon).
[4] abbreviates: nutrient role: C-Source, carboxylic acid.
The mark [5] stands for this setting: nutrient role: C-Source, carbohydrate.
Setting [6] is: nutrient role: sole sulfur source (pyruvate carbon).
[7] abbreviates: nutrient role: sole phosphorus source (pyruvate carbon).
Setting [8] is: nutrient role: C-Source, alcohol.

± gives the standard deviation of the averaged measurements.
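Wherever DuctApe activity index of respiration/growth curve (0 no growth to 9 maximum) is given: biolog PM4 phosphorus and sulfur plates, tetrazolium violet dye reduction read in the OmniLog every 15 min, kinetic curves scored by DuctApe, each plate run in triplicate.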

Regarding `CC(C)[C@@H](N)C(=O)O` [D-Valine], the “area under OmniLog respiration curve” value in assay [1] (setting [3]) stood at 469 ± 470. In addition, in assay [2] (setting [3]), the DuctApe activity index is 0.667 (inactive).

Consider `O=C1O[C@@H]([C@H](O)CO)[C@H](O)[C@H]1O` [D-Galactonic acid-g-Lactone], for which the “area under OmniLog respiration curve” value in assay [1] (setting [4]) is 8410 ± 840. Moreover, the DuctApe activity index in assay [2] (setting [4]) is 8.33 (active).

In the case of `CO[C@H]1O[C@H](CO)[C@@H](O)[C@H](O)[C@@H]1O` [a-Methyl-D-Mannoside], the “area under OmniLog respiration curve” value in assay [1] (setting [5]) came to 16.9 ± 21. In addition, the DuctApe activity index in assay [2] (setting [5]) is 0 (inactive).

Take `COC(=O)[C@@H](C)O` [D-Lactic acid Methyl Ester]: in assay [1] (nutrient role: C-Source, ester), the “area under OmniLog respiration curve” value is 7990 ± 370. Moreover, the DuctApe activity index in assay [2] (nutrient role: C-Source, ester) is 8 (active).

As to `N[C@@H](CS(=O)O)C(=O)O` [L-Cysteine Sulfinic acid], in assay [1] (setting [6]), the “area under OmniLog respiration curve” value was 7460 ± 360. Further, the DuctApe activity index in assay [2] (setting [6]) was 7.67 (active).

As to `O=C1NC(=O)C(=O)N1` [Parabanic acid], the “area under OmniLog respiration curve” value in assay [1] (setting [3]) turned out to be 556 ± 610. For the same compound, the DuctApe activity index in assay [2] (setting [3]) was 1.33 (inactive).

Take `Nc1cc[nH]c(=O)n1` [Cytosine]: the “area under OmniLog respiration curve” value in assay [1] (setting [3]) was 5890 ± 1100. Moreover, the DuctApe activity index in assay [2] (setting [3]) was 7 (active).

For `NC=O` [Formamide], in assay [1] (setting [3]), the “area under OmniLog respiration curve” value turned out to be 38.4 ± 58. Further, in assay [2] (setting [3]), the DuctApe activity index is 0 (inactive).

Regarding `Nc1nc2c(ncn2[C@@H]2O[C@H](CO)[C@@H](O)[C@H]2O)c(=O)[nH]1` [Guanosine], in assay [1] (setting [3]), the “area under OmniLog respiration curve” value stood at 442 ± 580. Moreover, the DuctApe activity index in assay [2] (setting [3]) is 0.333 (inactive).

For the compound `CCC(C)N` (configuration not stated) [sec-Butylamine], the “area under OmniLog respiration curve” value in assay [1] (nutrient role: C-Source, amine) turned out to be 5.72 ± 1.7. Besides, in assay [2] (nutrient role: C-Source, amine), the DuctApe activity index is 0 (inactive).

In the case of `O=P(O)(O)OC[C@H]1OC(O)C[C@@H](O)[C@@H]1O` (stereo partly drawn) [2-Deoxy-D-Glucose 6-Phosphate], the “area under OmniLog respiration curve” value in assay [1] (setting [7]) came to 4.72. Moreover, the DuctApe activity index in assay [2] (setting [7]) was 0 (inactive).

Turning to `CC(O)(CC(=O)O)C(=O)O` (configuration not stated) [Citramalic acid], in assay [1] (setting [4]), the “area under OmniLog respiration curve” value worked out at 4.72. In addition, the DuctApe activity index in assay [2] (setting [4]) was 0 (inactive).

For the compound `OC[C@@H](O)[C@@H](O)CO` [i-Erythritol], the “area under OmniLog respiration curve” value in assay [1] (setting [5]) was 4.72. Moreover, the DuctApe activity index in assay [2] (setting [5]) was 0 (inactive).

As to `CSCC[C@H](N)C(=O)N[C@@H](C)C(=O)O`, the “area under OmniLog respiration curve” value in assay [1] (setting [3]) came to 6410 ± 1200. Also, the DuctApe activity index in assay [2] (setting [3]) is 7 (active).

Turning to `CCC(N)C(=O)O` (racemic) [DL-a-Amino-N-Butyric acid], the “area under OmniLog respiration curve” value in assay [1] (setting [3]) is 6040 ± 1200. In addition, in assay [2] (setting [3]), the DuctApe activity index was 7 (active).

With `O=C(CO)[C@@H](O)[C@H](O)[C@@H](O)C(=O)O` [5-Keto-D-Gluconic acid], the “area under OmniLog respiration curve” value in assay [1] (setting [4]) came to 118 ± 140. Also, the DuctApe activity index in assay [2] (setting [4]) was 0 (inactive).

Consider `OC[C@@]12OC[C@@H](O1)[C@@H](O)[C@@H](O)[C@@H]2O` [Sedoheptulosan], for which, in assay [1] (setting [5]), the “area under OmniLog respiration curve” value was found to be 201 ± 160. Moreover, the DuctApe activity index in assay [2] (setting [5]) is 1.33 (inactive).

On to `CC(=O)CC(=O)O` [Acetoacetic acid], for which the “area under OmniLog respiration curve” value in assay [1] (setting [4]) amounted to 784 ± 630. Moreover, the DuctApe activity index in assay [2] (setting [4]) was 0 (inactive).

Take `Nc1ncnc2c1ncn2[C@@H]1O[C@H](CO)[C@@H](OP(=O)(O)O)[C@H]1O` [Adenosine 3`-Monophosphate]: in assay [1] (setting [7]), the “area under OmniLog respiration curve” value is 9700 ± 640. Besides, in assay [2] (setting [7]), the DuctApe activity index was 9 (active).

As for `O=C(O)CO` [Glycolic acid], the “area under OmniLog respiration curve” value in assay [1] (setting [4]) came out at 7210 ± 370. Further, in assay [2] (setting [4]), the DuctApe activity index was 7.67 (active).

Consider `C[S+]([O-])CC[C@H](N)C(=O)O` (stereo partly drawn) [L-Methionine Sulfoxide], for which the “area under OmniLog respiration curve” value in assay [1] (setting [6]) was determined as 5350 ± 130. Further, in assay [2] (setting [6]), the DuctApe activity index is 7 (active).

On to `CC(O)CO` (configuration not stated) [1,2-Propanediol], for which, in assay [1] (setting [8]), the “area under OmniLog respiration curve” value stood at 123 ± 100. The DuctApe activity index in assay [2] (setting [8]) was 1.33 (inactive).

Turning to `O=S1(=O)CCCC1` [Tetramethylene Sulfone], in assay [1] (setting [6]), the “area under OmniLog respiration curve” value worked out at 615 ± 500. Further, in assay [2] (setting [6]), the DuctApe activity index was 0 (inactive).

As to `NC(=O)CCCCC1CCSS1` (racemic) [DL-Lipoamide], in assay [1] (setting [6]), the “area under OmniLog respiration curve” value was determined as 561 ± 220. In assay [2] (setting [6]), the DuctApe activity index is 1 (inactive).

In the case of `O=C(O)[C@H]1OC(O)[C@H](O)[C@@H](O)[C@@H]1O` (stereo partly drawn) [D-Glucuronic acid], the “area under OmniLog respiration curve” value in assay [1] (setting [4]) was 10000 ± 950. In addition, in assay [2] (setting [4]), the DuctApe activity index is 9 (active).

For the compound `Nc1ccn([C@@H]2O[C@H](CO)[C@@H](O)[C@H]2OP(=O)(O)O)c(=O)n1` [Cytidine 2`-Monophosphate], the “area under OmniLog respiration curve” value in assay [1] (setting [7]) was found to be 9170 ± 640. Also, the DuctApe activity index in assay [2] (setting [7]) was 8.67 (active).

Consider `O=C(O)C(O)COP(=O)(O)O` [D-3-Phospho-Glyceric acid], for which, in assay [1] (setting [7]), the “area under OmniLog respiration curve” value is 9300 ± 690. Also, in assay [2] (setting [7]), the DuctApe activity index was 8.67 (active).

For `O=C(O)CCC(=O)C(=O)O` [a-Ketoglutaric acid], in assay [1] (setting [4]), the “area under OmniLog respiration curve” value was found to be 5770 ± 360. Further, the DuctApe activity index in assay [2] (setting [4]) is 6.67 (active).

Consider `OC[C@@H](O)[C@@H](O)[C@H](O)[C@@H](O)CO` [D-Sorbitol], for which the “area under OmniLog respiration curve” value in assay [1] (setting [5]) was 8340 ± 910. In assay [2] (setting [5]), the DuctApe activity index is 8.33 (active).

As to `O=C(CO)[C@@H](O[C@H]1O[C@H](CO)[C@@H](O)[C@H](O)[C@H]1O)[C@H](O)[C@H](O)CO` [Turanose], in assay [1] (setting [5]), the “area under OmniLog respiration curve” value came out at 532 ± 350. The DuctApe activity index in assay [2] (setting [5]) was 0.333 (inactive).

With `O=C(O)[C@@H](O)[C@H](O)C(=O)O` [D-Tartaric acid], the “area under OmniLog respiration curve” value in assay [1] (setting [4]) came out at 8.46 ± 6.5. Also, the DuctApe activity index in assay [2] (setting [4]) is 0 (inactive).

For the compound `N[C@@H]1[C@@H](O)[C@H](O)[C@@H](COP(=O)(O)O)O[C@@H]1O` [D-Glucosamine-6-Phosphate], the “area under OmniLog respiration curve” value in assay [1] (setting [7]) amounted to 9120 ± 620. In addition, the DuctApe activity index in assay [2] (setting [7]) was 8.67 (active).

As to `CCC(=O)O` [Propionic acid], the “area under OmniLog respiration curve” value in assay [1] (setting [4]) was 7450 ± 300. In assay [2] (setting [4]), the DuctApe activity index was 8 (active).

Take `CC(=O)N[C@@H](CO)[C@@H](O)[C@H](O)[C@H](O)CO` [N-Acetyl-D-Glucosaminitol]: the “area under OmniLog respiration curve” value in assay [1] (setting [5]) worked out at 4.72. In assay [2] (setting [5]), the DuctApe activity index was 0 (inactive).

Take `O=C(O)[C@@H](O)[C@@H](O)[C@H](O)[C@@H](O)C(=O)O` [D-Saccharic acid]: the “area under OmniLog respiration curve” value in assay [1] (setting [4]) turned out to be 9150 ± 780. Further, in assay [2] (setting [4]), the DuctApe activity index is 8.67 (active).

For the compound `NC(CCSCC(N)C(=O)O)C(=O)O` (configuration not stated) [Cystathionine], the “area under OmniLog respiration curve” value in assay [1] (setting [6]) was 4100 ± 130. Moreover, the DuctApe activity index in assay [2] (setting [6]) is 6 (active).
